Reference: the supplement of paper PMC10849652
Of roughly 8,800 targets only a part is listed; those with a hit were picked by preference. About 0.5% of all pairs of compound and target were hits.

Key:
Test in all cases: log2 fold change, soluble protein after heating vs DMSO (PISA); higher = thermal stabilisation; K562 lysate, 10 uM; active = over 0.2 and 3.5 SD of the protein, either way, in both replicates (recomputed)
vemurafenib = compound: CCCS(=O)(=O)Nc1ccc(F)c(C(=O)c2c[nH]c3ncc(-c4ccc(Cl)cc4)cc23)c1F [vemurafenib]
Procedure, shortened: (§1)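 Quantification was by TMTpro 16plex LC-MS/MS with equalised channel sums, applied to the supernatant after 21,000xg for 90 min. Samples were crude K562 extract at 1 mg/mL protein in PBS pH 7.4 with 1 mM MgCl2, treated with 10 μM compound for 30 min, heated for 3 min across 48°C-58°C, pooled and brought to 0.5% NP-40 at 4°C. Values are log-two fold changes in thermal stability relative to solvent controls, from duplicates.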

[1] = compound: CCCS(=O)(=O)Nc1ccc(F)c(C(=O)c2c[nH]c3ncc(Cl)cc23)c1F
Procedure, shortened: as §1

barasertib = compound: CCN(CCCOc1ccc2c(Nc3cc(CC(=O)Nc4cccc(F)c4)[nH]n3)ncnc2c1)CCOP(=O)(O)O [barasertib]
Procedure, shortened: as §1

[2] = compound: CC[C@@H]1C(=O)N(C)c2cnc(Nc3ccc(C(=O)NC4CCN(C)CC4)cc3OC)nc2N1C1CCCC1
Procedure, shortened: as §1

volasertib = compound: CC[C@@H]1C(=O)N(C)c2cnc(Nc3ccc(C(=O)N[C@H]4CC[C@H](N5CCN(CC6CC6)CC5)CC4)cc3OC)nc2N1C(C)C [volasertib]
Procedure, shortened: as §1

[3] = compound: CCn1c(C(=O)N(C2CC2)C2CC2)cc2c3c(ncn3C)c(Nc3cc(C)n(C)n3)nc21
Procedure, shortened: as §1

[4] = compound: CCn1cc(-c2ccnc3[nH]c(-c4cccc(CN(C)C)c4)cc23)c(-c2ccc(NC(=O)N(C)C)cc2)n1
Procedure, shortened: as §1

[5] = compound: CN1CCC(CNc2ccc3ncc(-c4cccc(OC(F)(F)F)c4)n3n2)CC1
Procedure, shortened: as §1

saracatinib = compound: CN1CCN(CCOc2cc(OC3CCOCC3)c3c(Nc4c(Cl)ccc5c4OCO5)ncnc3c2)CC1 [saracatinib]
Procedure, shortened: as §1

sotrastaurin = compound: CN1CCN(c2nc(C3=C(c4c[nH]c5ccccc45)C(=O)NC3=O)c3ccccc3n2)CC1 [sotrastaurin]
Procedure, shortened: as §1

Measured: log2 fold change

PGGT1B (UniProt P53609)
Chain of UniProt P53609 (P53609 whole entry, looked up): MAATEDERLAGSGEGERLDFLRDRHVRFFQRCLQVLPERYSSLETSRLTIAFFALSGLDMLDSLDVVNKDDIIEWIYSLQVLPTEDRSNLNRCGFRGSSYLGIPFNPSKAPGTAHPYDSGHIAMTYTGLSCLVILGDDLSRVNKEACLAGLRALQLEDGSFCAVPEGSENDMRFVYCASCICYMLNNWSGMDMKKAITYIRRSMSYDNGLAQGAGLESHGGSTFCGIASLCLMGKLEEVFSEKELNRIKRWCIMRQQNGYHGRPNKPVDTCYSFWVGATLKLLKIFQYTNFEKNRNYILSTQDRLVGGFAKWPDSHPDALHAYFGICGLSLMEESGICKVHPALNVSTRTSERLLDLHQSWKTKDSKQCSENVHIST
inactive: vemurafenib -0.159 | [1] 0.004 | barasertib 0 | [2] -0.041 | volasertib 0.1 | [3] 0.006 | [4] 0.011 | [5] 0.008 | saracatinib 0.028 | sotrastaurin -0.029

PTPN6 isoform 4 (UniProt P29350)
Chain of UniProt P29350 (P29350 whole entry, looked up): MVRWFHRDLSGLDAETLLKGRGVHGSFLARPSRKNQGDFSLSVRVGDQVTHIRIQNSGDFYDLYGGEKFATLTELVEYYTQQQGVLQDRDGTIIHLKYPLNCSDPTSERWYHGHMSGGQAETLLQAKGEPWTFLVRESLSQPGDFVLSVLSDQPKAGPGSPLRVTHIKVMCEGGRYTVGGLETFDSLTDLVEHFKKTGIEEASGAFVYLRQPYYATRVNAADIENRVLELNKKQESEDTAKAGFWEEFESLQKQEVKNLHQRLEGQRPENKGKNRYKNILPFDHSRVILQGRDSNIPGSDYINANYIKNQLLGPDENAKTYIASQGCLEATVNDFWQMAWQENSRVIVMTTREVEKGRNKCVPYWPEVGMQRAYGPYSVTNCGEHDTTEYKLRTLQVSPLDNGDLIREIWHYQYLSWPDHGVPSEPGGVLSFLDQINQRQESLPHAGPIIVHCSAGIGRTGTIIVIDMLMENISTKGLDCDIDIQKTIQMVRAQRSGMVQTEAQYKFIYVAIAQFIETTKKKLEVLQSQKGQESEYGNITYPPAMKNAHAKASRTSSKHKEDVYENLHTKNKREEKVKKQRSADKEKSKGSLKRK
inactive: vemurafenib 0.02 | [1] -0.089 | barasertib 0.081 | volasertib 0.014 | [3] 0.026 | [4] -0.038 | [5] -0.024 | saracatinib -0.046 | sotrastaurin 0.006
active: [2] -0.487

POLR2G (UniProt P62487)
inactive: vemurafenib -0.014 | [1] 0.02 | barasertib -0.003 | [2] 0.03 | volasertib 0.023 | [3] 0 | [4] 0.025 | [5] 0.05 | saracatinib 0.016 | sotrastaurin 0.011

PDCD10 (UniProt Q9BUL8)
inactive: vemurafenib -0.021 | [1] -0.002 | barasertib 0.006 | [2] -0.012 | volasertib 0.007 | [3] 0 | [5] 0.029 | saracatinib 0.016 | sotrastaurin 0.04
active: [4] -0.269

PPP1R12B isoform 6 (UniProt O60237)
inactive: vemurafenib 0.08 | [1] 0.036 | barasertib -0.046 | [2] 0.133 | volasertib -0.029 | [3] -0.209 | saracatinib -0.047 | sotrastaurin -0.057

PPT2 isoform 3 (UniProt Q9UMR5)
inactive: vemurafenib 0.007 | [1] 0.012 | barasertib 0.028 | [2] 0.01 | volasertib -0.023 | [3] -0.026 | [4] 0.007 | [5] 0.018 | saracatinib -0.011 | sotrastaurin 0.003

POLR2M (UniProt Q6EEV4)
Chain of UniProt Q6EEV4 (Q6EEV4 whole entry, looked up): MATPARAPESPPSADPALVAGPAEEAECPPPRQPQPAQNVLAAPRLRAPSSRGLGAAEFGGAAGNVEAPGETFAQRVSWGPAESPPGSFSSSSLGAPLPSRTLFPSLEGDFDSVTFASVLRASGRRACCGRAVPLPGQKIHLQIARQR
inactive: vemurafenib 0.117 | [1] -0.043 | barasertib 0.176 | [2] 0.032 | volasertib -0.074 | [4] 0.154 | [5] -0.077 | saracatinib 0.016 | sotrastaurin -0.072

PCBP2 (UniProt F8W0G4)
inactive: vemurafenib 0.121 | barasertib 0.035 | [2] -0.253 | [3] -0.066 | saracatinib 0.005

PRRG1 (UniProt O14668)
inactive: [3] 0.052

PPP1R11 (UniProt O60927)
Chain of UniProt O60927 (O60927 whole entry, looked up): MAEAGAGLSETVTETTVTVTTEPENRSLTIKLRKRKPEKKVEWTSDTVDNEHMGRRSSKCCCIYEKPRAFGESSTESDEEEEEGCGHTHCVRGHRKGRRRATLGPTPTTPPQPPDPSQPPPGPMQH
inactive: [1] 0.069 | barasertib -0.04 | [2] 0.153 | volasertib 0.046 | [3] -0.101 | [4] 0.16 | [5] -0.067 | saracatinib -0.05 | sotrastaurin 0.001

PHOSPHO2 (UniProt C9JD35)
inactive: [2] -0.432 | sotrastaurin -0.027

PRG4 (UniProt Q92954)
inactive: [1] -0.038 | barasertib 0.332 | volasertib 0.054 | [3] -0.03 | [4] -0.179 | [5] 0.229 | saracatinib 0.009 | sotrastaurin -0.02

PPP2R5C isoform 2 (UniProt Q13362)
inactive: vemurafenib 0.014 | barasertib -0.267 | [3] -0.081 | [4] -0.023 | [5] -0.033 | saracatinib 0.014 | sotrastaurin 0.134

PRIMPOL (UniProt Q96LW4)
Chain of UniProt Q96LW4 (Q96LW4 whole entry, looked up): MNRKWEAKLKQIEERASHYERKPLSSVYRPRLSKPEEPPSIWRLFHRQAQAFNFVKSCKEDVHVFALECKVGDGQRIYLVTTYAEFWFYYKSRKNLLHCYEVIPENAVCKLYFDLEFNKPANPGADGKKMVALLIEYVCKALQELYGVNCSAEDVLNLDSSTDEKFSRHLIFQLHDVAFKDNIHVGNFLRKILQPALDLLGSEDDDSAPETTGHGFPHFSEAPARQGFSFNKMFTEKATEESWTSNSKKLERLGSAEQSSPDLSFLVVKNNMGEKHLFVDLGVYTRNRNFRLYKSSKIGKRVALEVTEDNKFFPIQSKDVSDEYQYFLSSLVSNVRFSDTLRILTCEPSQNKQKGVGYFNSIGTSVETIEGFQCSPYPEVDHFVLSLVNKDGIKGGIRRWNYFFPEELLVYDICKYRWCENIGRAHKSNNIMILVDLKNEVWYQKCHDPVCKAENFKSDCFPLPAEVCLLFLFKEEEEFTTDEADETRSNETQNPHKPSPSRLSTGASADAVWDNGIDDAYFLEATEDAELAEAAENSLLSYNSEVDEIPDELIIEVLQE
inactive: vemurafenib -0.02 | barasertib -0.083 | [2] -0.095 | [3] 0.011 | saracatinib 0.014 | sotrastaurin 0.089

PTMA isoform 2 (UniProt P06454)
inactive: barasertib -0.09

PRADC1 (UniProt Q9BSG0)
active: barasertib -0.509
inactive: [1] 0.011 | volasertib 0.074 | [3] -0.05 | [4] 0.057 | [5] 0.101 | saracatinib 0.054 | sotrastaurin -0.015

PYGO2 (UniProt Q9BRQ0)
Chain of UniProt Q9BRQ0 (Q9BRQ0 whole entry, looked up): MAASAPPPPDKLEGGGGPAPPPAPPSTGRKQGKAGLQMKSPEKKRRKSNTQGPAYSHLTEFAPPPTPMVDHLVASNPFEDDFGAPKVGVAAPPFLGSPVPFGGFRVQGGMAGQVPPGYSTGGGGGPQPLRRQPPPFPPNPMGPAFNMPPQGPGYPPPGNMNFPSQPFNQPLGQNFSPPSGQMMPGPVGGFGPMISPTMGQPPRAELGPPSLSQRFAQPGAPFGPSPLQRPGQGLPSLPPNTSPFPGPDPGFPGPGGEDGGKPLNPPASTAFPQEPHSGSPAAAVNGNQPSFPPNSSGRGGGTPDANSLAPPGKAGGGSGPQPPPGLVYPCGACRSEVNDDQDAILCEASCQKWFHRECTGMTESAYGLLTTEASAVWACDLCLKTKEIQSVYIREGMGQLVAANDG
inactive: barasertib 0.036 | [2] -0.106 | [3] 0 | [4] -0.044 | [5] 0.042 | saracatinib 0.07 | sotrastaurin -0.022

PTK2 isoform 2 (UniProt Q05397)
inactive: [1] -0.101 | barasertib 0.05 | [2] -0.076 | volasertib -0.387 | saracatinib -0.063

PFN3 (UniProt P60673)
Chain of UniProt P60673 (P60673 whole entry, looked up): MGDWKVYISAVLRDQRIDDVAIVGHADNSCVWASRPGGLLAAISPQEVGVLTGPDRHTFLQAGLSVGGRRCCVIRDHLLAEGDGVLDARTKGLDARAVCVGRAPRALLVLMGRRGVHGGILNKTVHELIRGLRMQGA
active: [4] -0.706
inactive: vemurafenib 0.059 | [1] 0 | [2] 0.112 | volasertib 0.056 | [5] 0.109 | sotrastaurin 0.042

PDE4DIP (UniProt E9PS60)
inactive: vemurafenib -0.014 | [2] 0.017 | [5] 0.153 | saracatinib 0.067 | sotrastaurin 0.137
active: [4] -0.942

PIK3CG (UniProt P48736)
inactive: vemurafenib 0.028 | barasertib 0.046 | [2] 0.004 | [3] 0.006 | saracatinib 0.028 | sotrastaurin 0.051
active: [4] -0.276 | [5] 0.289

PIM1 isoform 2 (UniProt P11309)
active: [5] 1.46 | sotrastaurin 0.593
inactive: vemurafenib -0.061 | barasertib 0.139 | [2] 0.002 | [3] 0.073 | [4] -0.068 | saracatinib 0

PHC1 (UniProt P78364)
inactive: vemurafenib 0.042 | barasertib 0.034 | [2] 0.097 | saracatinib 0.066 | sotrastaurin -0.354

POM121C (UniProt A8CG34)
inactive: [1] -0.037 | barasertib 0.201 | volasertib -0.101 | [3] 0.045 | [4] 0.146 | [5] 0.158

PCLAF (UniProt Q15004)
inactive: vemurafenib -0.016 | barasertib -0.068 | [2] 0.057 | [3] -0.033 | [4] -0.067 | [5] 0.121 | saracatinib -0.013 | sotrastaurin 0.011

PREP (UniProt H0Y5Y0)
inactive: [1] 0.019 | volasertib 0.079 | [4] 0.678 | [5] -0.144

PHKG1 isoform 2 (UniProt Q16816)
active: [4] -0.867
inactive: vemurafenib -0.197 | [1] -0.037 | [2] -0.062 | volasertib 0.033 | [3] 0.054 | [5] 0.64 | saracatinib 0.177 | sotrastaurin -0.269

PLXND1 (UniProt Q9Y4D7)
inactive: barasertib 0.045 | [3] -0.214 | saracatinib 0.018 | sotrastaurin 0.012

PFN1 (UniProt I3L3D5)
active: [4] 0.924
inactive: [1] -0.142 | barasertib 0.241 | [2] -0.01 | volasertib -0.107 | [3] -0.067 | [5] -0.135

POLR2F (UniProt U3KPV3)
inactive: [2] 0.13 | saracatinib -0.051

PIAS2 (UniProt O75928)
inactive: vemurafenib -0.263 | [2] -0.026 | [3] 0.003 | saracatinib 0.044 | sotrastaurin -0.033

PIK3CD (UniProt O00329)
inactive: vemurafenib -0.094 | [1] 0.005 | barasertib -0.046 | volasertib -0.015 | [3] 0.072 | [4] -0.109 | [5] 0.398 | saracatinib -0.04 | sotrastaurin 0.023

PLK1 (UniProt P53350)
active: sotrastaurin -0.335
inactive: vemurafenib 0.053 | [1] -0.009 | barasertib 0.003 | volasertib -0.009 | [3] 0.014 | [4] 0.165 | [5] -0.279 | saracatinib 0.021

PPME1 (UniProt Q9Y570)
Chain of UniProt Q9Y570 (Q9Y570 whole entry, looked up): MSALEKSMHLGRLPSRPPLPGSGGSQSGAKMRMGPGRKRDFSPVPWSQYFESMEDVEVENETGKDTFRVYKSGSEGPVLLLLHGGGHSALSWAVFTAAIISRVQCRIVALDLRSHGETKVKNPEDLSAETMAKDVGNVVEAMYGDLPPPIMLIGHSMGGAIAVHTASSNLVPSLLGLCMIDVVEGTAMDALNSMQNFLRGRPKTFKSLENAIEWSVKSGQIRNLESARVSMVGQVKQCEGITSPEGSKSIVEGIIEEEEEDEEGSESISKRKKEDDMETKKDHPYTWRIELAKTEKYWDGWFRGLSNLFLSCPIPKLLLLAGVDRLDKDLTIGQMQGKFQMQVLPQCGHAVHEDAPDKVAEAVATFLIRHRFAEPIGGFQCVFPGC
inactive: [1] -0.042 | barasertib 0.026 | [2] 0.104 | volasertib -0.012 | saracatinib -0.043

PNPLA4 (UniProt P41247)
inactive: vemurafenib 0.098 | [2] 0.002 | [3] -0.111 | [4] 0.165 | [5] 0.414 | saracatinib 0.009 | sotrastaurin -0.013

PRR4 (UniProt Q16378)
active: [5] -1.21
inactive: vemurafenib 0.367 | [1] 0.038 | [2] -0.21 | volasertib -0.046 | [3] -0.005 | [4] 0.358

PEX2 (UniProt P28328)
inactive: vemurafenib 0.079 | [1] -0.047 | barasertib 0.174 | volasertib 0.024 | [3] 0.052 | [4] 0.011 | [5] 0.024 | saracatinib -0.086 | sotrastaurin 0.036

PECR (UniProt Q9BY49)
inactive: [2] 0.023

PMS1 (UniProt P54277)
Chain of UniProt P54277 (P54277 whole entry, looked up): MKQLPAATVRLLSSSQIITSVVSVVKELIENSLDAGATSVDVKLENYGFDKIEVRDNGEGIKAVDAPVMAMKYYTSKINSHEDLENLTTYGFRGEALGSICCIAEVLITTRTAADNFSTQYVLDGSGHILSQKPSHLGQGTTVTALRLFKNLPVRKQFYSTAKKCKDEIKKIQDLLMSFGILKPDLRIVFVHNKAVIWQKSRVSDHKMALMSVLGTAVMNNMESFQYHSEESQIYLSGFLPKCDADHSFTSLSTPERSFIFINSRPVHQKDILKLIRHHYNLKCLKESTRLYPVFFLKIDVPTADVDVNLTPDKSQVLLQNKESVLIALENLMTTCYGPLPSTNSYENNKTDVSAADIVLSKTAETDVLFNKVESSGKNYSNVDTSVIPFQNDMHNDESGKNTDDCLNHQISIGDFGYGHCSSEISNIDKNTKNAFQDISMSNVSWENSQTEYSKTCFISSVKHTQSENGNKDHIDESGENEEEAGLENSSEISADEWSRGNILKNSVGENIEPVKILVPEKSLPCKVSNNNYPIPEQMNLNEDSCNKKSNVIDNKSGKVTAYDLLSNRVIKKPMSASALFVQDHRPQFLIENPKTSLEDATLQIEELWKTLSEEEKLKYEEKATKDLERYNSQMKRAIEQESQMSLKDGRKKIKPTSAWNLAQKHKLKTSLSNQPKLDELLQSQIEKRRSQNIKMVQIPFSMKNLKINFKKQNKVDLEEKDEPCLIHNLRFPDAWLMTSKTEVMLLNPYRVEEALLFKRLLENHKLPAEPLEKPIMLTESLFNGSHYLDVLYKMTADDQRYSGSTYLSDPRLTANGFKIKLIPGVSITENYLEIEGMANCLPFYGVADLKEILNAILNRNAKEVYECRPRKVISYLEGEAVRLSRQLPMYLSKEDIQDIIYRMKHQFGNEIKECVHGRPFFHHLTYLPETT
inactive: vemurafenib 0.037 | barasertib 0.193 | [2] 0.019 | [3] -0.028 | [4] -0.01 | [5] -0.051 | saracatinib 0.016 | sotrastaurin -0.002

PHGDH, A0A286YFE1
inactive: [1] 0.158 | barasertib 0.364 | volasertib 0.083 | saracatinib -0.318

PCBP2 (UniProt F8VRH0)
inactive: [1] -0.035 | volasertib -0.058 | [3] -0.138 | [4] -0.033 | [5] -0.047 | sotrastaurin -0.066

PPIC (UniProt P45877)
Chain of UniProt P45877 (P45877 whole entry, looked up): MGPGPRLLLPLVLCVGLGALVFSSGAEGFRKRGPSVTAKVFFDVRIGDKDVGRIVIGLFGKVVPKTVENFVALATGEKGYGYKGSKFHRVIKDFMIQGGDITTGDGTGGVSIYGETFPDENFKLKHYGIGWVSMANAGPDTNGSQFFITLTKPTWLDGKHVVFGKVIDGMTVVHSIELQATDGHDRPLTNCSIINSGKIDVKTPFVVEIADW
inactive: vemurafenib -0.009 | barasertib 0.203 | [3] 0.078 | [4] -0.112 | [5] 0.124 | saracatinib -0.004
active: sotrastaurin -0.453

PIP5K1A (UniProt Q99755)
active: [5] -0.514
inactive: [1] 0.029 | barasertib 0.108 | volasertib 0.07 | [3] -0.041 | [4] 0.027 | saracatinib 0.107 | sotrastaurin -0.018

PDIA4, A0A499FI48
active: [4] 1.69
inactive: [5] -0.33 | saracatinib 0.03 | sotrastaurin -0.048

NA (UniProt Q4G0T1)
Chain of UniProt Q4G0T1 (Q4G0T1 whole entry, looked up): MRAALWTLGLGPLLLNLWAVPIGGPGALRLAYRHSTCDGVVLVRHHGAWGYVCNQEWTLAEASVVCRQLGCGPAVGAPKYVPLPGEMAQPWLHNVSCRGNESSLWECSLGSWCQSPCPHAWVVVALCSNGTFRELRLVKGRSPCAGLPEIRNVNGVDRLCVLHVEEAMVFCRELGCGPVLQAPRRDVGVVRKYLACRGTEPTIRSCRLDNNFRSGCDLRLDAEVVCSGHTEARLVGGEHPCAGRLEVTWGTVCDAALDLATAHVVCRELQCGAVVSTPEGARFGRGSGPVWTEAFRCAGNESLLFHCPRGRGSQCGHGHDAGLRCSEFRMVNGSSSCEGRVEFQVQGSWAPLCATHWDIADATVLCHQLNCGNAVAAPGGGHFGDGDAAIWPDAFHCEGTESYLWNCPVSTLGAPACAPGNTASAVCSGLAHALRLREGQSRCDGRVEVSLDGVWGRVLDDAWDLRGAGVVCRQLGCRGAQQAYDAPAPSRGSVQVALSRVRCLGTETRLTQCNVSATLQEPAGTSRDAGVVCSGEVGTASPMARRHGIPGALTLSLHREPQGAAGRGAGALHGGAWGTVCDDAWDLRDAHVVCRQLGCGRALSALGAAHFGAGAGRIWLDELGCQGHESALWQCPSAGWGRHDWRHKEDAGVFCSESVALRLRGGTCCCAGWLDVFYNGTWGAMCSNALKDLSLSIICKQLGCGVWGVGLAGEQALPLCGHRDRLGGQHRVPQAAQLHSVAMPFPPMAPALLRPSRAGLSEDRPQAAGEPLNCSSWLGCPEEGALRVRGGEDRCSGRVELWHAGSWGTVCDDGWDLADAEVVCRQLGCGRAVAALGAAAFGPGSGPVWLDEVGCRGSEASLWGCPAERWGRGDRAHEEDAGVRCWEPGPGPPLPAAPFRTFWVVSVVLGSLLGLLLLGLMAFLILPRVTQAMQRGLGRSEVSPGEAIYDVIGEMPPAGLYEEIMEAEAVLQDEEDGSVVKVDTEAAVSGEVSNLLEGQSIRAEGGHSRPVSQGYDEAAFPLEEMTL
inactive: [3] 0.032 | [4] 0.022 | [5] 0.026 | saracatinib -0.033 | sotrastaurin 0.129
